Measured values as given in PubChem BioAssay (NCATS).
Inconclusive results are not listed. Values without a mark were called inactive. The call rests on the fitted dose curve; in most records, active means well fitted activation curve with a large enough effect; inconclusive means small, poorly fitted or top-dose-only effect; inactive means flat fitted curve, though single readings scatter.

Assay: qHTS for Activators of Parkin Expression: LOPAC Validation Assay (NLuc Reporter) (AID 720572)
Details: Parkin promoter NanoLuc reporter cells, luminescence; series mostly up to 46.1 µM; activation: at the top concentration
Method in brief: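 NLuc signal, read 10 min after reagent and following a prior FLuc read, is normalized to DMSO (0) and positive controls (100%). Cells: neuronal Parkin-promoter coincidence reporter line; compounds tested 7-point, 24 h, 37 C, 5% CO2.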

**Q.** Which “activation” value does the source give for `CC(N)C(=O)OC(C)(C)Cc1ccc(Cl)cc1` (stereo not given) here?
**A.** -3.62%

**Q.** With `OC[C@H]1O[C@@H](n2cnc3c(NC4CCCC4)ncnc32)[C@H](O)[C@@H]1O` as the compound, how does the “activation” value read?
**A.** -4.39%

**Q.** Which “activation” value does the source give for `CCCN(CC1CC1)c1nc(C)nc(Nc2c(Cl)cc(Cl)cc2Cl)c1Cl` here?
**A.** 0.423%

**Q.** For `O=[N+]([O-])c1ccc(CSc2ncnc3c2ncn3[C@@H]2O[C@H](CO)[C@@H](O)[C@H]2O)cc1`, which “activation” value is on record?
**A.** -7.17%

**Q.** With `O=c1[nH]c2cc([N+](=O)[O-])c([N+](=O)[O-])cc2[nH]c1=O` as the compound, how does the “activation” value read?
**A.** -2.02%

**Q.** For `CCCCCC(O)c1cccc(OCc2ccc3ccccc3n2)c1` (stereo not given), which “activation” value is on record?
**A.** -15%

**Q.** Which “activation” value does the source give for `O=C(c1cc(O)c(O)c([N+](=O)[O-])c1)c1ccccc1F` here?
**A.** -21.3%

**Q.** Which “activation” value does the source give for `CN1C2CCC1CC(OC(=O)C(O)c1ccccc1)C2` (stereo not given) here?
**A.** -1.49%

**Q.** With `NC(=S)NCCC[C@H](N)C(=O)O` as the compound, how does the “activation” value read?
**A.** -3.1%

**Q.** For `CC(COc1ccc(/C=C/c2ccccc2)cc1)[N+](C)(C)C` (stereo not given), which “activation” value is on record?
**A.** -12.4%

**Q.** For `O=Nc1ccc2oc(=O)ccc2c1`, which “activation” value is on record?
**A.** -3.24%

**Q.** With `COc1ccccc1N1CCN(CCN(C(=O)c2ccc(I)cc2)c2ccccn2)CC1` as the compound, how does the “activation” value read?
**A.** -12.8%

**Q.** For `C[C@@H](NC(=O)/C(C#N)=C/c1ccc(O)c(O)c1)c1ccccc1`, which “activation” value is on record?
**A.** 19.1%

**Q.** With `COc1ccc2c(c1)CCC1C2CC[C@@]2(C)C1CC[C@@H]2NCCCCCCN1C(=O)CCC1=O` (stereo not given in full) as the compound, how does the “activation” value read?
**A.** 0.281%

**Q.** For `C=C[C@@H]1CN2CC[C@@H]1C[C@H]2[C@H](O)c1ccnc2ccc(OC)cc12`, which “activation” value is on record?
**A.** -4.35%

**Q.** For `Cn1c(=O)c2[nH]c(-c3ccccc3)nc2n(C)c1=O`, which “activation” value is on record?
**A.** 1.88%

**Q.** For `CCc1c(C(=O)NCCc2ccc(N3CCCCC3)cc2)[nH]c2ccc(Cl)cc12`, which “activation” value is on record?
**A.** -5.94%

**Q.** Which “activation” value does the source give for `Clc1ccc(N2CCN(Cc3cc4ccccn4n3)CC2)cc1` here?
**A.** -11.9%

**Q.** For `O=C1O/C(=C/Br)CCC1c1cccc2ccccc12` (stereo not given), which “activation” value is on record?
**A.** -21.6%

**Q.** Which “activation” value does the source give for `CO/N=C(\C(=O)N[C@@H]1C(=O)N2C(C(=O)O)=C(COC(C)=O)CS[C@H]12)c1csc(N)n1` here?
**A.** 2.17%

**Q.** With `OC[C@H]1O[C@@H](n2cnc3c(NC4CCCCC4)ncnc32)[C@H](O)[C@@H]1O` as the compound, how does the “activation” value read?
**A.** 0.981%

**Q.** Which “activation” value does the source give for `C[C@@H](CN1CCC(Cc2ccccc2)CC1)[C@@H](O)c1ccc(O)cc1` here?
**A.** -7.99%

**Q.** Which “activation” value does the source give for `C[N+]1(C)CCC(OC(=O)C(c2ccccc2)c2ccccc2)CC1` here?
**A.** -3.43%

**Q.** Which “activation” value does the source give for `CNC(=O)[C@H]1O[C@@H](n2cnc3c(NCc4ccc(N)cc4)ncnc32)[C@H](O)[C@@H]1O` here?
**A.** -0.635%

**Q.** For `NC(CCCP(=O)(O)O)C(=O)O` (stereo not given), which “activation” value is on record?
**A.** -1.23%

**Q.** With `N=C(N)SCCc1ccc(CCSC(=N)N)cc1` as the compound, how does the “activation” value read?
**A.** 2.93%

**Q.** For `NCCNC(=O)c1ncsc1-c1cccc(F)c1`, which “activation” value is on record?
**A.** -2.98%

**Q.** For `CCOC(=O)N1CCN(/[N+]([O-])=N/Oc2ccc([N+](=O)[O-])cc2[N+](=O)[O-])CC1`, which “activation” value is on record?
**A.** -19.1%

**Q.** With `CCCCCCCCCCCCCCCC(=O)OC(CC(=O)O)C[N+](C)(C)C` (stereo not given) as the compound, how does the “activation” value read?
**A.** -0.703%

**Q.** With `CN(C)c1ccc(/C=C2\C(=O)Nc3ccccc32)cc1` as the compound, how does the “activation” value read?
**A.** -8.7%

**Q.** Which “activation” value does the source give for `NCCCS(=O)(=O)O` here?
**A.** -7.56%

**Q.** For `COc1ccc(NC(=O)/C=C/c2ccc(Cl)cc2)cc1`, which “activation” value is on record?
**A.** -0.333%

**Q.** With `N#C/C(=C\c1ccc(O)c(O)c1)C(=O)NCCCc1ccccc1` as the compound, how does the “activation” value read?
**A.** 7.34%

**Q.** For `COc1cc2nc(N3CCN(C(=O)OCc4ccccc4)C(C(=O)NC(C)(C)C)C3)nc(N)c2cc1OC` (stereo not given), which “activation” value is on record?
**A.** 14.1%

**Q.** With `CC(=O)N[C@H](C(=O)O)C(C)(C)SN=O` as the compound, how does the “activation” value read?
**A.** -2.78%
